Growth data for eight compounds are collected here from PubChem BioAssay (NCI).

Some test systems named below: NCI-H23 lung; NCI-H226 lung; NCI-H322M lung; HOP-62 NSCLC; NCI-H460 lung; HOP-92 NSCLC; NCI-H522 lung; A549/ATCC NSCLC; 786-0 renal; COLO 205 colon; DU-145 prostate; K-562 leukemia; MALME-3M melanoma; MDA-MB-231 breast; RXF 393 renal; SF-268 CNS; SF-295 CNS; SF-539 CNS; UACC-257 melanoma; M14 melanoma.
Holding throughout (test): NCI-60 one-dose screen, 48 h (100 = growth as untreated, 0 = no growth, -100 = all killed)
What all share (settings): 10 µM unless noted

About 83,000 compounds went through this panel and 20% of them were active in at least one assay; those are over-represented in the sample as a whole.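 Results are percent growth after 48 hours of single-concentration exposure. 100 means growth as in untreated cells, lower positive values show inhibition; negative values down to -100 show cell death.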 A number with no mark means an inactive call. Active and inactive are the calls of the source. The calls were made as follows: active = growth percent below 10; inactive = the rest.

In the case of `Clc1ccc2c(c1)-n1cccc1C(c1ccc3ccccc3c1)=NC2`, the growth in the assay on NCI-H23 lung was 74.4%; in the assay on NCI-H226 lung it was 146%; in the assay on NCI-H322M lung it was 122%; with HOP-62 NSCLC it was 101%; with NCI-H460 lung it was 96.7%; in the assay on HOP-92 NSCLC, 89.6%. The growth was 41.3% in the assay with NCI-H522 lung; 121% in the assay with A549/ATCC NSCLC; 88.7% in the assay with 786-0 renal; 102% in the assay on COLO 205 colon; 115% in the assay with DU-145 prostate; 49.4% in the assay with K-562 leukemia. Also, the growth in the assay on MALME-3M melanoma was 97.8%; in the assay with MDA-MB-231 breast, 120%; in the assay with RXF 393 renal it was 96.1%; in the assay with SF-268 CNS, 109%; in the assay on SF-295 CNS, 80.6%; in the assay with SF-539 CNS it was 103%. Further, the growth in the assay on UACC-257 melanoma was 100%; in the assay on M14 melanoma, 87.8%.
For `C=CCn1c(C)nc2cc(Nc3nc(N4CCOCC4)nc4nc[nH]c34)ccc21`, the growth in the assay with NCI-H23 lung is 106%; in the assay with NCI-H226 lung it was 88.6%; in the assay on NCI-H322M lung, 88.3%; with HOP-62 NSCLC it was 67.8%; in the assay on NCI-H460 lung it was 94.1%; with HOP-92 NSCLC it was 4.17% (active). Further, the growth in the assay on NCI-H522 lung was 88.2%; in the assay with A549/ATCC NSCLC it was 95.1%; in the assay on 786-0 renal it was 63.1%; with COLO 205 colon it was 97.9%; with DU-145 prostate, 109%; in the assay on K-562 leukemia, 71%. Also, the growth with MALME-3M melanoma is 97.7%; in the assay with MDA-MB-231 breast, 77.7%; in the assay with RXF 393 renal it was 85.1%; with SF-268 CNS, 99%; in the assay with SF-295 CNS, 85%; in the assay with SF-539 CNS it was 87.3%. Moreover, the growth with UACC-257 melanoma was 94%; in the assay on M14 melanoma, 97%.
Turning to `CNC(=O)c1ccccc1Sc1ccc2c(/C=C/c3ccccn3)n[nH]c2c1`, the growth is 47.5% in the assay on NCI-H23 lung; 20.9% with NCI-H226 lung; 34.9% with NCI-H322M lung; 24.3% in the assay on HOP-62 NSCLC; 20.2% with NCI-H460 lung; 9.47% (active) with HOP-92 NSCLC. In addition, the growth was 24.2% in the assay with NCI-H522 lung; 28.6% in the assay with A549/ATCC NSCLC; 44% with 786-0 renal; 3.49% (active) with COLO 205 colon; 47.5% in the assay with DU-145 prostate; 6.57% (active) in the assay with K-562 leukemia. Also, the growth is 37.2% with MALME-3M melanoma; 39.7% in the assay with MDA-MB-231 breast; 2.21% (active) with RXF 393 renal; 41.9% with SF-268 CNS; 40% in the assay with SF-295 CNS; 3.31% (active) with SF-539 CNS. For the same compound, the figures for the growth with UACC-257 melanoma and in the assay on M14 melanoma were 31.5% and 16.9%, respectively.
On to `O=C1Cc2c([nH]c3ccc([N+](=O)[O-])cc23)-c2ccccc2N1`, for which the growth in the assay with NCI-H23 lung was 2.05% (active); in the assay on NCI-H226 lung, 27.1%; in the assay on NCI-H322M lung, 18.3%; with HOP-62 NSCLC, 17.8%; in the assay with NCI-H460 lung, 6.76% (active); in the assay on HOP-92 NSCLC, -17.1% (active). In addition, the growth in the assay with NCI-H522 lung was 0.987% (active); with A549/ATCC NSCLC it was 18.5%; with 786-0 renal, 7.56% (active); with COLO 205 colon, -58.1% (active); with DU-145 prostate, 4.56% (active); in the assay on K-562 leukemia, 3.25% (active). Further, the growth was 8.75% (active) with MALME-3M melanoma; 29.6% in the assay with MDA-MB-231 breast; 16% with RXF 393 renal; 10.8% in the assay with SF-268 CNS; 18.7% in the assay on SF-295 CNS; -37% (active) in the assay on SF-539 CNS. The growth with UACC-257 melanoma is 17.3%; with M14 melanoma, 16.8%.
As for `COc1ccc(C2CC(c3ccc(Nc4ccnc5cc(Cl)ccc45)cc3)=NN2c2ccccc2)cc1` (stereo not given), the growth was 97.7% in the assay on NCI-H23 lung; 102% in the assay with NCI-H226 lung; 100% in the assay with NCI-H322M lung; 106% with HOP-62 NSCLC; 85.6% in the assay with NCI-H460 lung; 68.5% in the assay on HOP-92 NSCLC. The growth with NCI-H522 lung is 90.6%; with A549/ATCC NSCLC, 85.8%; in the assay with 786-0 renal, 100%; with COLO 205 colon it was 86.5%; in the assay on DU-145 prostate, 105%; with K-562 leukemia, 67.9%. In addition, the growth with MALME-3M melanoma is 94.4%; in the assay with MDA-MB-231 breast, 103%; with RXF 393 renal it was 109%; with SF-268 CNS, 108%; with SF-295 CNS it was 107%; with SF-539 CNS, 88.2%. In addition, the results for the growth in the assay with UACC-257 melanoma and in the assay on M14 melanoma were 97.4% and 99.6%, respectively.
For the compound `CCOC(CN1CCN(CC(C)C(=O)c2ccccc2)CC1)c1ccccc1` (stereo not given), the growth with NCI-H23 lung is 112%; in the assay on NCI-H226 lung, 91.2%; in the assay on NCI-H322M lung, 95.5%; with HOP-62 NSCLC, 104%; in the assay with NCI-H460 lung, 99.7%; in the assay on HOP-92 NSCLC, 97.5%. Moreover, the growth was 73.9% in the assay on NCI-H522 lung; 96.5% with A549/ATCC NSCLC; 106% with 786-0 renal; 107% in the assay on COLO 205 colon; 112% with DU-145 prostate; 115% in the assay on K-562 leukemia. Moreover, the growth in the assay on MALME-3M melanoma was 105%; in the assay with MDA-MB-231 breast it was 95.5%; in the assay with RXF 393 renal, 99.5%; in the assay on SF-268 CNS, 113%; in the assay on SF-295 CNS it was 92.6%; with SF-539 CNS it was 111%. Besides, the growth in the assay on UACC-257 melanoma is 93.2%; in the assay on M14 melanoma, 114%.
Turning to `CC(=O)N1N=C(c2ccc(C)cc2)CC1c1cn(-c2ccccc2)nc1-c1cccc(Nc2ccnc3cc(Cl)ccc23)c1` (stereo not given), the growth with NCI-H23 lung was 79.1%; with NCI-H226 lung it was 111%; in the assay with NCI-H322M lung it was 56.9%; in the assay with HOP-62 NSCLC, -19.7% (active); in the assay with NCI-H460 lung, 15.8%; in the assay on HOP-92 NSCLC, 78.7%. The growth is 36% with NCI-H522 lung; 68.4% with A549/ATCC NSCLC; 52.3% in the assay on 786-0 renal; 93.8% in the assay with COLO 205 colon; 34.3% in the assay on DU-145 prostate; 15.1% with K-562 leukemia. Besides, the growth with MALME-3M melanoma was -2.79% (active); with MDA-MB-231 breast, 58.9%; in the assay with RXF 393 renal, 67.8%; with SF-268 CNS it was 73.7%; in the assay on SF-295 CNS, 109%; in the assay with SF-539 CNS, 99.4%. Moreover, the growth in the assay on UACC-257 melanoma was 106%; with M14 melanoma, 87.3%.
On to `O=C(/C=C/c1cccc([N+](=O)[O-])c1)c1ccc(Nc2nc(N3CCCCC3)nc(N3CCCCC3)n2)cc1`, for which the growth is 98.7% with NCI-H23 lung; 74.2% with NCI-H226 lung; 103% with NCI-H322M lung; 105% with HOP-62 NSCLC; 96% in the assay on NCI-H460 lung; 102% with HOP-92 NSCLC. Further, the growth in the assay with NCI-H522 lung is 87.2%; with A549/ATCC NSCLC, 85.7%; with 786-0 renal, 93.9%; in the assay on COLO 205 colon it was 108%; with DU-145 prostate, 98.7%; in the assay with K-562 leukemia, 97.7%. In addition, the growth with MALME-3M melanoma is 118%; with MDA-MB-231 breast it was 103%; in the assay on RXF 393 renal, 100%; with SF-268 CNS it was 97.5%; in the assay with SF-295 CNS, 93.2%; with SF-539 CNS, 99.6%. The growth is 97.4% in the assay with UACC-257 melanoma and 98% in the assay on M14 melanoma.
